# According to PubChem BioAssay (NCI):
# The panel holds about 83,000 compounds, 20% with a hit somewhere; the sample as a whole holds those more often.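 48-hour exposure, single concentration, 96-well plates; percent growth endpoint where 0 means no net growth. Active: below 10.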 Unmarked numbers belong to inactive results. Active and inactive are the calls of the source.
# Key:
# Assay in all cases: NCI-60 one-dose screen, 48 h (100 = growth as untreated, 0 = no growth, -100 = all killed)
# [1] = test system: HCT-15 colon; conditions: 10 µM unless noted
# [2] = test system: HT29 colon; conditions: 10 µM unless noted
# [3] = test system: SNB-75 CNS; conditions: 10 µM unless noted
# [4] = test system: SNB-19 CNS; conditions: 10 µM unless noted
# [5] = test system: U251 CNS; conditions: 10 µM unless noted
# [6] = test system: PC-3 prostate; conditions: 10 µM unless noted
# [7] = test system: SK-MEL-5 melanoma; conditions: 10 µM unless noted
# [8] = test system: UACC-62 melanoma; conditions: 10 µM unless noted
# [9] = test system: LOX IMVI melanoma; conditions: 10 µM
# [10] = test system: SK-MEL-28 melanoma; conditions: 10 µM unless noted
# [11] = test system: SK-MEL-2 melanoma; conditions: 10 µM unless noted
# [12] = test system: EKVX NSCLC; conditions: 10 µM unless noted
# [13] = test system: SN12C renal; conditions: 10 µM unless noted
# [14] = test system: UO-31 renal; conditions: 10 µM unless noted
# [15] = test system: TK-10 renal; conditions: 10 µM unless noted
# [16] = test system: ACHN renal; conditions: 10 µM unless noted
# [17] = test system: CAKI-1 renal; conditions: 10 µM unless noted
# [18] = test system: A498 renal; conditions: 10 µM unless noted
# [19] = test system: CCRF-CEM leukemia; conditions: 10 µM unless noted
# [20] = test system: MOLT-4 leukemia; conditions: 10 µM unless noted
SMILES,growth [1],growth [2],growth [3],growth [4],growth [5],growth [6],growth [7],growth [8] [%],growth [9],growth [10],growth [11],growth [12],growth [13],growth [14],growth [15],growth [16],growth [17],growth [18],growth [19],growth [20]
COc1ccc(C2CC(c3ccc(S(=O)(=O)NCCNc4nc(Nc5ccc(F)cc5)nc(N(C)C)n4)cc3)=Nc3c(N)nc(N)nc3N2)cc1 (stereo not drawn),82.7%,63.4%,92.7%,76.3%,64.5%,53.7%,71.7%,81.6,65.1%,85.5%,107%,87.9%,81.1%,86.2%,107%,92.7%,88.1%,93.6%,36.2%,20.6%
Cn1cc(-c2nnc(N)nc2-c2c[nH]c3ccc(Br)cc23)c2cc(Br)cnc21,22.4%,16.6%,32%,65.5%,62.4%,38.5%,68%,46.3,58.7%,43.6%,35.4%,64.3%,63%,42.4%,37.7%,61.3%,33%,39.4%,28%,11.7%
O=C(c1ccccc1)C(c1c[nH]c2ccccc12)c1c[nH]c2ccccc12,13%,22.9%,72.4%,91.7%,59.9%,38.6%,92.5%,60.4,-48.4% (active),76.9%,71.9%,76.5%,49%,45%,142%,53.5%,31.6%,98.1%,3.87% (active),16.5%
C#CCOc1cc(N(CC)CC)ccc1C(C(=O)NC(C)(C)C)N(C(=O)C1CCc2cc(F)ccc2O1)c1ccccc1Br (stereo not drawn),50.2%,51.1%,97.5%,56.5%,48.6%,27.3%,56.8%,40.8,31.7%,64.8%,3.66% (active),60.4%,56.3%,43.4%,86.3%,42.1%,44.7%,80.9%,57.5%,14.4%
C#C[C@]1(O)CC[C@H]2[C@@H]3CC=C4c5sc(-c6ccc([N+](=O)[O-])cc6)nc5CC[C@]4(C)[C@H]3CC[C@@]21C,-41.4% (active),-80.4% (active),93.7%,34.5%,0.123% (active),1.72% (active),23%,10.6,-59.9% (active),-44.8% (active),-42.8% (active),-61.6% (active),57%,-44.8% (active),52%,3.11% (active),23.1%,6.18% (active),9.17% (active),–
COc1cc2oc(-c3cccc(NC(=O)[C@H](CC(N)=O)NC(=O)OC(C)(C)C)c3)cc(=O)c2c(OC)c1OC,99.8%,97.8%,95.9%,96%,90.1%,75.8%,87.6%,82,81.5%,94%,103%,99.1%,96.9%,80.1%,118%,80.7%,84.5%,93.8%,54.5%,65.1%
COc1cc2nc(SCc3ccccc3)n(-c3ccc(Cl)cc3)c(=O)c2cc1OC,33.6%,45.4%,-49.5% (active),-30% (active),-73.1% (active),1.2% (active),82.9%,29.3,-100% (active),21.6%,28.3%,-13.1% (active),-11.3% (active),-38.8% (active),-38.8% (active),-66.4% (active),-75.5% (active),7.03% (active),18.5%,–
CCCS(=O)(=O)N1CCCC(C(=O)Nc2nc3ccc(NC(=O)c4ccc(F)c(OC)c4F)cc3s2)C1 (stereo not drawn),37.1%,54.2%,64.1%,63.7%,51.5%,37.3%,-41% (active),45.4,37.6%,59.9%,49.7%,39.7%,65.5%,38.8%,75.3%,46.7%,43.2%,84.3%,14.9%,0.124% (active)
